Assay outcomes as filed in PubChem.
This is a sample that favours compounds with a hit; in the whole collection about 19% have one here.
DT40 TDP1 CPT – growth inhibition of DT40 Tdp1-/-;hTDP1 cells with camptothecin (screen for TDP1 inhibitors); chicken DT40 Tdp1-/-;hTDP1 cells + 20 nM CPT, ATP luminescence, 48 h; Potency, µM (top dose mostly 46.2 µM), for inactives: top-dose activity change, negative = growth inhibition, most hits filed as inhibitors; 12% of 420,000 active; AID 686979; note: nearly all actives have a fitted effect of over 55% in size
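Chicken DT40 Tdp1-/- cells complemented with human TDP1, 400 cells/well, exposed to compounds plus 20 nM camptothecin for at least 48 h at 37 C; viability read as ATP content by CellTiter-Glo luminescence.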
KB-3-1 cytotox – KB-3-1 parental cell cytotoxicity | KB-3-1 viability, CellTiter-Glo ATP luminescence, 72 h | Potency, µM (top dose mostly 46.1 µM), usual class: cytotoxic | 1.4% of 400,000 active | AID 1347075; note: nearly all actives have a fitted effect of over 60% in size
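Multi-concentration cytotoxicity screen in KB-3-1 cells grown in DMEM lacking phenol red with 10% FBS. After 72 h at 37 °C with compound, ATP-dependent luminescence was recorded.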
HT1080NT lethal – kills 2HG-producing HT-1080-NT fibrosarcoma cells; 1.6% of 360,000 active; HT-1080-NT fibrosarcoma viability, CellTiter-Glo ATP luminescence, 48 h; AID 686970; Potency, µM (titrated, usually from 46.1 µM), inactives show top-dose activity, negative = less viability, hits mostly cytotoxic;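 note: NT is the 2HG producing partner of a matched IDH1 knockdown line; 0% = DMSO-treated cells and -100% = media-only wells without cells; nearly all actives have a fitted effect of over 55% in size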
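Luminescent CellTiter-Glo readout after 48 hours of compound exposure at 37 degrees C defined viability of HT-1080-NT cells. Activity was normalized to DMSO wells and cell-free media wells; concentration-response curves were fitted and assigned curve classes.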
KB-V1 MDR tox – KB-V1 MDR subline cytotoxicity. KB-V1 MDR cells viability, CellTiter-Glo, 72 h. Potency, µM (top dose mostly 46.1 µM), actives largely listed as cytotoxic. 3.4% of 400,000 active. AID 1347076; note: nearly all actives have a fitted effect of over 60% in size
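In this primary screen, KB-V1 cells overexpressing P-gp are incubated with library compounds (lowest to highest concentration) for 72 h at 37 degrees C before a luminescent ATP viability read.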
TDP1 cell noCPT – qHTS for Inhibitors of human tyrosyl-DNA phosphodiesterase 1 (TDP1): qHTS in cells in absence of CPT; DT40 Tdp1-/- hTDP1 cells, no CPT, ATP luminescence, 48 h; Potency, µM (series often up to 46.2 µM), inactives show at the top dose activity change, negative = growth inhibition, most hits filed as inhibitors; 15% of 420,000 active; AID 686978, 2013; note: nearly all actives have a fitted effect of over 55% in size
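DT40 Tdp1-/-;hTDP1 cells, no CPT (DMSO vehicle only), 400 cells/well; compounds pin-transferred; ≥48 hr, 37 °C; CellTiter-Glo 30 min RT dark, luminescence read.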
HT1080 IDH1KD tx – kills HT-1080 cells with IDH1 knockdown; 2% of 360,000 active; HT-1080 IDH1 knockdown viability, ATP luminescence, 48 h; Potency, µM (highest dose often 46.1 µM), for the others: at the top dose activity, negative = toxicity, usual class: cytotoxic;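 note: 0% = DMSO wells and -100% = cell-free medium wells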
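Knockdown cells (IDH1KD HT-1080) received compounds 2 h after plating at 750 cells/well and were kept 48 h at 37 °C in 5% FBS RPMI. A CellTiter-Glo luminescence read gave % activity for curve fitting.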
* hit, by the source's call; i = inactive; ? = inconclusive; / = not tested or not shown; ! = not active in a repeat; [ ] = another dose, or the depositor's remark. Calls come from the whole dose curve; as a rule, active = well fitted curve in the direction sought with a large enough effect; inconclusive = small, poorly fitted or top-dose-only effect, or another doubt; inactive = no such curve, though single readings can be large; an effect the other way counts as inactive or inconclusive. Unless noted, % is set by controls: 0 for no effect and ±100 for the full control effect; potency is the fitted concentration of half-maximal effect.

SMILES	DT40 TDP1 CPT	KB-3-1 cytotox	HT1080NT lethal	KB-V1 MDR tox	TDP1 cell noCPT	HT1080 IDH1KD tx
CCOC(=O)C1CCCN(C(=O)c2ccc(SC(F)(F)F)cc2)CC1 (stereo not drawn)	?	i	19%	i	?	7%
Cn1nnnc1NCc1cccc(Cl)c1Cl	-17%	i	1%	i	9%	7%
CCOC(=O)c1cccc(S(=O)(=O)N(CCO)Cc2cc3cc(OC)ccc3[nH]c2=O)c1	-16%	i	-12%	?	-7%	-13%
COCCN(Cc1ccc(F)cc1)C(=O)c1cc2ccccc2oc1=O	-24%	i	-2%	i	-9%	9%
Cc1cc(C)nc(/N=c2/ssnc2Cl)c1	7.3µM*	i	6%	i	9.2µM*	-1%
Cc1nn(C)c(Cl)c1CN1CCCC(CO)(Cc2cccc(Cl)c2)C1 (stereo not drawn)	15µM*	i	-8%	i	15µM*	-26%
CCN(CC)c1nc(N)c2c(N)nc3c(c2c1C#N)CC(c1ccccc1)O3 (stereo not drawn)	?	i	-28%	21µM*	?	?
Cc1ccc(OCC(=O)NCc2ccco2)cc1C	-15%	i	28%	i	-13%	12%
O=C(Cn1c(-c2ccccc2)c[n+]2ccsc12)c1ccc(Br)cc1	7.3µM*	?	-14%	i	3.3µM*	?
CC1CCCC(C)N1C(=O)c1ccc(S(=O)(=O)NCc2ccco2)cc1 (stereo not drawn)	?	i	-3%	i	23µM*	-7%
O=c1[nH]c(C2CCN(S(=O)(=O)c3cccc(C(F)(F)F)c3)CC2)nc2c1nnn2Cc1cccc(F)c1	18µM*	?	21µM*	?	21µM*	21µM*
Cc1ccc(Nc2nc(Cl)nc3ncn(C)c23)c(C)c1	-8%	i	1%	i	-15%	-9%
CC(C)(C)NC(=S)NNC(=O)c1cccc(Br)c1	5.8µM*	?	5%	16µM*	6.5µM*	-1%
S=c1sc2c(Cl)ncnc2n1-c1ccccc1	16µM*	?	21µM*	?	10µM*	?
CCOc1ccc(C(=O)Nc2ccc(-c3nc4ccccc4[nH]3)cc2)cc1[N+](=O)[O-]	21µM*	i	?	i	18µM*	?
CC(C)Oc1ccc(CN=C(N)N=C(N)N)cc1Cl	?	?	?	i	13µM*	?
CCOC(=O)C1CCN(C(c2cc3ccc(C)c(C)c3[nH]c2=O)c2nnnn2C2CCCCC2)CC1 (stereo not drawn)	?	i	-6%	16µM*	?	?
CCCCNc1ncnc2c1cnn2-c1ccc(Cl)cc1	3.7µM*	1.6µM*	12µM*	?	4.6µM*	9.2µM*
CCOC(=O)c1c(NC(=S)Nc2ccccc2)sc(C)c1C	?	i	?	i	?	?
CCOC(=O)N1CCC2(CC1)C(C#N)=C(N)Oc1n[nH]c(CSc3ccc(C)cc3)c12	7.3µM*	i	?	i	?	?
O=c1c2ccccc2n2c(-c3ccc(Cl)cc3)nnc2n1CCc1ccccc1	?	i	/	i	18µM*	/
COc1ccc(C(=O)NC2CCN(CC(=O)Nc3c(C)cccc3C)CC2)cc1OC	-5%	i	0%	i	-2%	11%
Cc1cc2nccc(-c3cccnc3)n2n1	11%	i	-1%	i	-6%	18%
CN1CCN(c2ccc(-c3cc(NC=O)c4ncc(-c5ccc(F)cc5)n4c3)cc2)CC1	15µM*	?	?	i	?	?
CCN(CC)CCNC(=O)CCCNC(=O)Cn1cnc2sc(C)c(C)c2c1=O	-2%	i	5%	i	-5%	10%
SMILES	DT40 TDP1 CPT	KB-3-1 cytotox	HT1080NT lethal	KB-V1 MDR tox	TDP1 cell noCPT	HT1080 IDH1KD tx
Cc1ccccc1-c1cc2nc(-c3ccc([N+](=O)[O-])cc3)cc(=O)n2[nH]1	-22%	i	13%	i	-15%	10%
CCc1nc2ccc(C(=O)N3CCN(c4ccccc4)CC3)cn2c1N(C)CCCc1ccccc1	13µM*	?	?	?	16µM*	?
O=C(c1ccco1)N1CCN(c2ncnc3c(-c4ccccc4)nsc23)CC1	18µM*	i	2%	?	21µM*	2%
Cn1cc(CN2CCC(n3nccc3NC(=O)C3CCCC3)CC2)cn1	2%	i	7%	i	-9%	8%
O=C1CCN(Cc2ccccc2)CCN1[C@H](CSc1ccccc1)Cc1ccccc1	23µM*	?	-7%	15µM*!	20µM*	-13%
CCOC(=O)C1(CCc2ccccc2)CCN(C(=O)c2cc(C)nc(C)n2)CC1	0%	i	12%	i	?	5%
CC1CCN(C(=O)C(C)Sc2nc(-c3ccccc3)cc(C(F)(F)F)n2)CC1 (stereo not drawn)	26µM*	?	?	?	29µM*	?
CCN(CC)C(=O)c1ccc(/C=C/c2c[nH]c3ccccc23)[n+](C)c1	-25%	i	8%	i	?	3%
CCc1ccc2[nH]c(=O)c(CN(Cc3ccccc3)Cc3nnnn3C(C)(C)C)cc2c1	14µM*	?	/	i	11µM*	/
Cc1nn(CCC(=O)NC(C)C)c(=O)c2nn(-c3ccccc3)c(C)c12	-11%	i	/	?	-8%	/
CCOC(=O)CSc1nnc(-c2c[nH]c3ccccc23)o1	16%	i	17%	?	7%	1%
CC(C)CNC(=S)N1CCN(c2nc3ccccc3s2)CC1	?	i	?	i	?	-5%
COc1ccccc1N1CCN(C(=O)c2ccc(-c3nc4ccccc4s3)o2)CC1	23µM*	i	-20%	?	16µM*	-18%
Cc1ccc(-c2nn3c(C)nnc3c3ccccc23)cc1S(=O)(=O)NCc1ccco1	15µM*	i	-1%	15µM*	?	-5%
CCOC(=O)[C@]12CCCC=C1N(Cc1ccco1)C(=O)[C@H](CC(=O)NCc1ccc(OC)c(OC)c1)C2	?	i	14%	i	?	10%
CCCCOc1ccc(-c2ncc(N)cn2)cc1	-1%	i	-3%	i	-14%	0%
COc1ccc(CCNC(=O)CCSc2nc(-c3ccco3)cc(C(F)(F)F)n2)cc1OC	15µM*	i	-11%	?	16µM*	-9%
